Data reported in PubChem BioAssay AID2472 (National Center for Advancing Translational Sciences (NCATS), 2010).
About 2,000 (0.69%) of roughly 290,000 compounds were called active. The list comes from a sample in which actives are over-represented; it also holds similar structures and randomly drawn compounds. A number with no mark means an inactive call. Rule as the data show it: active = activity change below about -30%; inactive = the rest, inconclusive results apart.

Assay: qHTS Assay for Inhibitors of Fructose-1,6-bisphosphate Aldolase from Giardia Lamblia: Coupling assay counterscreen
Conditions: coupling enzyme system counterscreen, AmpLite Red fluorescence; at 58.2 µM (top of the series)
Outline: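 Coupling enzymes only (glyceraldehyde-3-phosphate) + compound, at 57.5 uM final, 10 min RT; add substrate/coupling/AmpLite Red mix, 20 min RT; fluorescence ex 525/em 598 nm. Actives flag coupling-system interference.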
% is scaled to controls: 0 for no effect and ±100 for the full control effect.

Row | Structure (SMILES) | activity change, negative = inhibition
1 | COc1cc(-c2c(-c3ccc4c(c3)OCO4)noc2C)ccc1F | 4.94%
2 | COc1cc(Cl)c(C)cc1NC(=O)CN1CCCCCC1 | 0.688%
3 | COc1cnc(SCc2ccc(Cl)c(Cl)c2)nc1Cl | 1.35%
4 | COc1ccc(-c2ccc(C3C4C=CCCC4(C)C(=O)N3Cc3ccccc3)c(F)c2)cc1OC (centres undefined) | 2.19%
5 | CC(C)Oc1c(Br)cc(Br)cc1/C=N/NC(N)=S | -0.43%
6 | Cc1ccc(C(=O)N2CCCCCC2)cc1Br | 0.385%
7 | Cc1cc(Br)ccc1NC(=S)NC1CCCC1 | 2.32%
8 | O=C1CN(Cc2ccccc2)S(=O)(=O)c2ccccc21 | 13.2%
9 | O=[N+]([O-])c1ccc(O)c(/C=N/Nc2ccccc2[N+](=O)[O-])c1 | 0.257%
10 | Cc1ccc2cc3cc(C(=O)N4CCCCCC4)oc3nc2c1 | -75.9% (active)
11 | O=c1[nH]c2ccccc2n2c(-c3ccccc3)nnc12 | -62.8% (active)
12 | O=[N+]([O-])c1cccc2ncccc12 | 0.0628%
13 | CC[N+](C)(CC)CCC[n+]1c(-c2ccccc2)c2cc(N)ccc2c2ccc(N)cc21 | -38.7% (active)
14 | CCOCCCNC(=O)c1cn(CC(C)C)c(=O)c2c1c1ccccc1n2C | 1.3%
15 | CCOC(=O)c1ccccc1NC(=O)COC(=O)CCC(=O)N1CCOCC1 | 1.14%
16 | C=C1/C(=C\C=C2\CCCC3(C)C2CCC3C(C)/C=C/C(O)C2CC2)CC(O)CC1O (centres undefined) | -0.462%
17 | CC(c1ccccn1)N(C)C(=O)c1ccc2nc(Cc3cccc(Cl)c3)oc2c1 (centres undefined) | 1.38%
18 | N#CC1=C(N)Oc2[nH]c(=S)[nH]c(=O)c2C12C(=O)Nc1ccccc12 (centres undefined) | -33.1% (active)
19 | COc1ccc(NC(=O)C2CCC(CNC(=O)[C@@H]3Cc4ccccc4CN3)CC2)cc1 (some centres undefined) | 0.0857%
20 | CC(=O)Nc1ccc(N2C(=O)C3C4C=CC(CC4)C3C2=O)cc1 (centres undefined) | -0.366%
21 | Cc1ccc(-c2c3c(=O)n(C)c(=O)n(C)c3cn2-n2cnnc2)cc1 | 1.01%
22 | CCOC(=O)C1CCCN(S(=O)(=O)c2ccc(-n3cnnn3)c(C)c2)C1 (centres undefined) | 2.06%
23 | COc1ccc(S(=O)(=O)/N=C2\C=C(NS(=O)(=O)c3ccccc3)C(=O)c3ccccc32)cc1 | -39.6% (active)
24 | COC(=O)CCCC1=CC2=CC(=O)C(C)(OC(=O)c3cccs3)C(=O)C2=CN1c1ccc(CO)cc1 (centres undefined) | 1.62%

Row | Structure (SMILES) | activity change, negative = inhibition
25 | CCOC(=O)C1=C(c2ccc(OC)cc2)C(=O)c2ccccc2C1=O | -63.5% (active)
26 | COC(=O)N1C(/C=C/C=C/c2ccc(OC)cc2)=Cc2ccccc2C1CC(C)=O (centres undefined) | -0.194%
27 | CCOc1ccc(N(C)Cc2cc(=O)oc3ccc(OC)cc23)cc1 | -3.63%
28 | COc1ccc(C(=O)NC2=NCCS2)c(OC)c1 | 0.219%
29 | CCOC(=O)CCc1c(C)c(C#N)c2[nH]c3ccccc3n2c1=O | -41.6% (active)
30 | N#Cc1c(N)sc2c1CCN(C(=O)OCc1ccccc1)C2 | -39.2% (active)
31 | O=C1C[C@@H](c2ccc3ccccc3c2)N1S(=O)(=O)c1ccccc1[N+](=O)[O-] | 11.1%
32 | COc1ccc(CNC(=O)Cc2ccc(-c3ccccc3)cc2)cc1OC | 0.562%
33 | CCn1nccc1C(=O)Nc1ccc(S(=O)(=O)NC23CC4CC(CC(C4)C2)C3)cc1 | -40.9% (active)
34 | CCSc1nsc(NC(=O)Nc2cccc(C(C)=O)c2)n1 | -3.71%
35 | O=C(NC1CC1)C1=C[C@H](c2c[nH]c3ccccc23)C[C@H](OCc2ccc(CO)cc2)O1 | -9.68%
36 | CC(=O)n1c(C=Nc2ccccc2)c(O)c2ccccc21 | 0.601%
37 | Cc1cccc2[nH]c(CN(C)C(=O)C3CCC(=O)N(CCc4ccccc4)C3)nc12 (centres undefined) | 2.15%
38 | O=C(Nc1ccc2nccnc2c1)c1ccco1 | -1.38%
39 | CCN(CC)c1ccc(C(=O)Nn2c(C)nc3ccccc3c2=O)cc1 | 2.59%
40 | COc1cccc(-n2cc3c(c2-c2ccccc2)c(=O)n(C)c(=O)n3C)c1 | -16.5%
41 | Cc1cc(C)c(C2C3=C(Nc4c2c(C)nn4-c2ccccn2)c2ccccc2C3=O)c(C)c1 (centres undefined) | -0.679%
42 | COc1ccc(N=C(C)c2sc3ccccc3c2O)cc1 | -5.39%
43 | Cc1cccc(NC(=S)NCc2ccc3[nH]c4c(c3c2)CCCC4)c1 | -0.782%
44 | Cc1ccc(OCc2nnc(SC3CCc4ccccc4C3=O)n2C)cc1 (centres undefined) | -79.8% (active)
45 | O=C(Nc1cccc2ncccc12)C(Cl)(Cl)Cl | 0.503%
46 | COc1ccc(CCNC(=O)CSCc2ccc(Br)cc2)cc1OC | -0.53%
47 | Nc1nc2c(nc(Cl)n2C2OC(CO)C(O)C2O)c(=O)[nH]1 (centres undefined) | 1.07%
48 | Clc1ccccc1-c1cc(NCCN2CCOCC2)ncn1 | 2.16%

Row | Structure (SMILES) | activity change, negative = inhibition
49 | O=C(CN1C(=O)c2ccccc2C1=O)NCc1ccc(C(=O)O)cc1 | 0.209%
50 | CCCCN1C(=O)/C(=C(/C#N)C(N)=O)c2ccccc21 | -19.4%
51 | Cc1[nH][nH]c(=O)c1C(c1ccc2c(c1)OCO2)c1c(C)[nH][nH]c1=O | -3.39%
52 | CC(C)N(C(=O)c1ccc(-c2ccccc2F)cc1)C(C)C | -0.0112%
53 | O=C(N/N=C/c1c[nH]c2ccccc12)c1ccccc1O | 1.26%
54 | COc1cccc(-c2coc3cc4oc(=O)c(CC(=O)O)c(C)c4cc23)c1 | 12.3%
55 | C=C(C)CNC(=S)N/N=C/c1ccccc1OCC(=O)O | 7.3%
56 | COc1cc2c(C(=O)N3CCN(C)CC3)c(CSc3ccccc3)n(C)c2cc1Br | 1.25%
57 | N#Cc1cccc(NC(=O)CN2CCCCCC2)c1 | 0.599%
58 | CN1C(=O)c2cccc3c(N)ccc(c23)C1=O | 0.398%
59 | COc1cccc(OCc2cc(C(=O)N3CCN(C(=O)c4ccco4)CC3)no2)c1 | -0.102%
60 | CC(C)(O/N=C(\C(=O)N[C@@H]1C(=O)N2C(C(=O)[O-])=C(C[n+]3ccccc3)CS[C@@H]12)c1csc(N)n1)C(=O)O | 1.97%
61 | O=C(CN1C(=O)COc2ccccc21)NCCN1CCc2ccccc2C1 | -31.2% (active)
62 | CN1c2ccc([N+](=O)[O-])cc2C(C)(C)C12C=Cc1cc(C(=O)O)ccc1O2 (centres undefined) | 6.4%
63 | COCCCNc1nc2ccccc2nc1NS(=O)(=O)c1ccc(F)cc1 | 3.51%
64 | COc1c(O)ccc2c1CN1CCc3cc4c(cc3C1C2)OCO4 (centres undefined) | -31.7% (active)
65 | c1coc(-c2nc3nc4ccccc4n3nc2-c2ccco2)c1 | -45.8% (active)
66 | COc1ccc(C=Nc2cccc3ncccc23)cc1 | -34.4% (active)
67 | COc1ccc(C2CC(O)(c3ccccc3)Oc3cc(C)cc(C)c32)cc1 (centres undefined) | -4.71%
68 | CCN(CC)c1ccc2cc(C(N)=O)/c(=N\NC(=O)c3ccncc3)oc2c1 | -7.4%
69 | CC1(C)Cc2ccccc2-c2[nH]c(=S)[nH]c(=O)c21 | 2.14%
70 | Cc1ccc(-c2ccnc3[nH]n(-c4ccccc4)c(=O)c23)cc1 | 2.09%
71 | COc1ccc(CN2CCCC(N3CCc4ccccc4C3)C2)c(O)c1 (centres undefined) | 0.955%
72 | CCOC(=O)CSc1nccc(N(C)C)c1C#N | -0.791%

Row | Structure (SMILES) | activity change, negative = inhibition
73 | CC(C)(C)c1cc(C(=O)N/N=C/c2ccc([N+](=O)[O-])s2)n[nH]1 | 1.27%
74 | CNC(=O)C1(C)C=CC2(CCCCC2)N1C(C)=O (centres undefined) | -1.27%
75 | Cn1cc(-c2nc3cnc(N4CCNCC4)nc3n(CCc3ccccc3)c2=O)c2ccccc21 | -0.191%
76 | CCn1c(CNc2ccc(OC)cc2)nnc1SCC(=O)c1ccc(OC)cc1 | -36.8% (active)
77 | O=C1C2C(c3ccccc3)CC=CC2C(c2ccoc2)N1Cc1ccccc1 (centres undefined) | 8.25%
78 | C=CCc1ccccc1OCC(=O)N/N=C/c1ccccc1OCC | -30.1% (active)
79 | CCCCC/C=C\C/C=C\CCCCCCCCCC(=O)NCC(=O)O | 1.59%
80 | Cc1ccc(/C=N/NC(=O)CNC(=O)COc2ccccc2)o1 | 0.654%
81 | Oc1ccc(N=Cc2sc3ccccc3c2Cl)cc1 | -45.3% (active)
82 | COc1ccc(OC)c(C(c2nnnn2C(C)(C)C)N2CCc3ccccc3C2)c1 (centres undefined) | -0.0178%
83 | C=CCn1cc(Cl)cc(C(=O)Nc2ccccc2)c1=O | 0.816%
84 | CCCCN(CC)C(=O)C1CCCN(S(=O)(=O)c2cccc3nsnc23)C1 (centres undefined) | -1.17%
85 | CN(C)c1ccc(NC(=O)CSc2n[nH]c(-c3ccco3)n2)cc1 | 0.0598%
86 | CNS(=O)(=O)c1ccc(NC(=O)Nc2ccc3c(c2)OCO3)cc1 | -1.22%
87 | CCOC(=O)c1cc2occc2n1CC(=O)NC1CCC(C)CC1 (centres undefined) | -0.298%
88 | C=CC1=C2C=C(C3CC3)N(C(CO)CO)C=C2C(=O)C(C)(OC(=O)c2ccco2)C1=O (centres undefined) | -18.7%
89 | COc1ccc(C2Nc3ccccc3C(=O)N2Cc2ccccc2)cc1Cn1nnc2ccccc21 (centres undefined) | -34.4% (active)
90 | O=C1c2ccccc2C(=O)N1c1cccc2ccccc12 | 2.72%
91 | Cc1ccc(C(=O)NC2CCN(C(=O)Nc3ccc(F)cc3)CC2)cc1 | -0.456%
92 | Nc1ccc2nc3c(=O)[nH]c(=S)[nH]c3nc2c1 | -35.7% (active)
93 | NCCCNCCCCN(CCCN)/[N+]([O-])=N/O | 1%
94 | CN(C)c1ccc(-c2nc(NCCN3CCOCC3)c3ccccc3n2)cc1 | -0.456%
